Laboratory results as given in article PMC4552634, “A New Set of Chemical Starting Points with Plasmodium falciparum Transmission-Blocking Potential for Antimalarial Drug Discovery” (PLoS ONE, 2015).
Hit rate of the full screen: of about 13,000 compounds, about 3,200 (25%) showed an effect of 50% or more. This is one part of the list.

test system: P. falciparum stage V gametocytes; parameters: BacTiter-Glo ATP luminescence viability of purified stage V gametocytes in 384-well plates, per cent inhibition versus DMSO; settings: 48 h, 5 µM; inhibitor

SMILES | % Inhibition
CC(=O)Nc1ccc(C(=O)Nc2cccc(-c3ccc(-c4nc5ccccc5[nH]4)s3)c2)cn1 [TCMDC-136821] | 24.61%
O=C(NCc1ccccc1)Nc1ccc(-c2cccc(-c3nc4ccc(C(F)(F)F)cc4[nH]3)c2)cc1 [TCMDC-133160] | -18.34%
COc1ccc2nccc([C@@H](O)CN3CCC(NC(=O)c4cc5c(Cl)cc(Cl)cc5[nH]4)CC3)c2c1 [TCMDC-141039] | -18.46%
CCCCCCCc1cc(=O)c2ccccc2[nH]1 [TCMDC-132026] | 46.19%
COc1cc2ncnc(Nc3ccc4nc(-c5ccccc5)[nH]c4c3)c2cc1OC [TCMDC-137191] | -26.1%
CCCN(CCC)CCCNc1ccc(C(=O)Nc2ccc(OCC)cc2)cc1[N+](=O)[O-] [TCMDC-125691] | 12.73%
CN(C)CCCNCc1ccc(-c2ccc(CNCCOc3ccccc3)cc2)cc1 [TCMDC-141457] | 91.94%
c1ccc(-c2nc(NCCCn3ccnc3)cc(-c3ccncc3)n2)cc1 [TCMDC-125417] | 49.28%
CCCNCc1ccc(-c2ccc(CN(CCOC)C(=O)c3ccccc3)cc2)nc1 [TCMDC-141540] | 44.11%
N#Cc1ccc(-c2nc3c(N4CCCC4)cccc3n2CCNCc2ccccc2)cc1 [TCMDC-133433] | 30.7%
Cc1ccc(S(=O)(=O)N2CCCN(C(=O)c3cc(-c4ccccc4)n[nH]3)CC2)cc1 [TCMDC-125243] | 32.96%
CN(Cc1ccc(-c2ccc(C(F)(F)F)cc2)cc1)C(=O)Cn1c(CCc2cccc(F)c2F)cc(=O)c2ccc(OCC3CCCN3C)cc21 (stereo not drawn) [TCMDC-141405] | 117.2%
Cc1ccc(OCCCON2C(N)=NC(N)=NC2(C)C)cc1C [TCMDC-131650] | 7.659%
COC(=O)c1cccc(CNCc2ccc(-c3cccc(-c4nc5cccc(C)c5[nH]4)c3)cc2)c1.O=C(O)C(F)(F)F [TCMDC-132948] | 73.37%
FC(F)(F)c1ccc2[nH]c(-c3ccc(-c4ccc(CNCCN5CCNCC5)cc4)s3)nc2c1 [TCMDC-132862] | 105.5%
Fc1ccc2nc(-c3cccc(-c4ccc(CN5CCN(c6ccncc6)CC5)cc4)c3)[nH]c2c1 [TCMDC-132918] | 89.6%
CC(C)C[C@H]1c2[nH]c3ccc(Cl)cc3c2CCN1C(=O)CCc1ccccc1 [TCMDC-135179] | 1.219%
Nc1nc(N)c2c(Oc3cccnc3)cccc2n1 [TCMDC-137990] | -4.996%
Cc1cccc(C)c1N1CCN(C2CCC(NC(=O)c3cc4ccccc4[nH]3)CC2)CC1 (stereo not shown) [TCMDC-132890] | -33.12%
COc1cccc2c(O)c(CNC3CCCCC3)ccc12 [TCMDC-137595] | 11.64%
NC1=NC(c2ccccc2)(c2ccccc2)C(=O)N1CC1CCC1 [TCMDC-136775] | 2.608%
COc1ccc(CCN(C)CCOc2ccc(NC(=O)c3cccc4c(=O)c5cc(SC)ccc5[nH]c34)cc2)cc1OC [TCMDC-131958] | 53.19%

SMILES | % Inhibition
CCC(C)Oc1ccc(CCCON2C(N)=NC(N)=NC2(C)C)cc1 (stereo not drawn) [TCMDC-131784] | 25.06%
CCNc1cc(C(=O)N[C@@H](Cc2ccccc2)[C@H](O)CNCCc2ccccc2)cc(N2CCCC2=O)c1 [TCMDC-141682] | 21.5%
COc1ccc2ncc(F)c(CCN3CCC(NCc4cnc5c(c4)NC(=O)CS5)CC3)c2c1 [TCMDC-134490] | 87.27%
COc1ccc2nc(C)cc(NN=Cc3ccccc3Cl)c2c1 [TCMDC-142078] | -47.04%
COc1ccc(-c2nonc2NC(=O)c2cccc(Cl)c2)cc1OC [TCMDC-125401] | 22.75%
O=C(Nc1ccc(Cl)cc1)c1ccc(CN2CCCN(CC3CCCCC3)CC2)cc1 [TCMDC-136400] | -37.54%
COc1cccc(C(=O)C2CC2CN2CC=C(c3c[nH]c4ccc(OC)nc34)CC2)c1 (stereo not shown) [TCMDC-136875] | 11.19%
COc1ccc(CNC(=O)c2cnc3c(O)cccc3c2Nc2cccc(NC(=O)c3ccc(Cl)c(Cl)c3)c2)cc1.O=C(O)C(F)(F)F [TCMDC-139607] | 97.23%
N#Cc1cccc(Nc2ncc3c(-c4cccc(NC(=O)Cc5cccc(Cl)c5)c4)c[nH]c3n2)c1 [TCMDC-134682] | 19.68%
Cn1cc(CN2CCCC(COC(c3ccccc3)c3ccccc3)C2)cn1 (stereo not drawn) [TCMDC-136042] | 17.19%
Cc1cc(NC(=O)Nc2ccc3sccc3c2)c2ccccc2n1 [TCMDC-138970] | 36.17%
CC1(C)N=C(N)N=C(N)C1c1ccc(Cl)c(Cl)c1 (stereo not shown) [TCMDC-137491] | -1.127%
COc1ccccc1CCNc1nc(C)cc(N[C@@H](Cc2ccccc2)C(=O)NCCCOC(C)C)n1 [TCMDC-134861] | 55.12%
c1ccc(COc2ccc(Nc3ncnc4ccc(-c5ccc(CN6CCSCC6)o5)cc34)cc2)cc1 [TCMDC-138242] | 13.7%
CCCCCCNC(=O)C1Cc2c([nH]c3cc(Cl)ccc23)C2(CCN(Cc3ccccc3)CC2)N1 (stereo not shown) [TCMDC-141296] | 89.1%
O=C(NC1CCN(CC2(c3ccc(Cl)cc3)CCC2)CC1)c1cscn1 [TCMDC-124829] | 62.42%
Cc1[nH]c2cc(F)ccc2c1C1=CCN(CCCCC2(C)C(=O)Nc3ccccc32)CC1 (stereo not shown) [TCMDC-141003] | -43.4%
CCOc1ccc(C2CCN(CCCCNC(=O)c3ccc(NC(=O)c4ccc(Cl)cc4)cc3)CC2)c(OCC)c1 [TCMDC-138260] | 93.19%
CCCCOc1cc2c(cc1OCC)C(C=Cc1ccc(Cl)cc1Cl)=NCC2.Cl [TCMDC-137450] | 76.64%
CC(CCON1C(N)=NC(N)=NC1(C)C)c1ccc(Cl)c(Cl)c1 (stereo not shown) [TCMDC-123922] | 56.56%
COc1cc2c(cc1C(F)(F)F)N(C(=O)Nc1cc(F)cc(-c3cncnc3)c1)CC2 [TCMDC-139039] | -11.26%
COc1ccc(-c2cnc3ccc(NCc4ccc(F)cc4)nn23)cc1OC [TCMDC-136675] | 53.19%

SMILES | % Inhibition
CC(CN(C)C)Oc1ccc2[nH]c(-c3cccc(OCc4ccccc4)c3)nc2c1C#N (stereo not drawn) [TCMDC-133767] | 6.337%
CC(C)(C)c1ccc(NC(=O)c2cccc(CN3CCN(Cc4cccc(O)c4)CC3)c2)cc1 [TCMDC-136604] | -36.18%
Cc1ccc(O)cc1Nc1ccnc2ccc(-c3csc(CNCCN4CCOCC4)n3)cc12 [TCMDC-138419] | 24.32%
CC(C)C(=O)NC(c1cccs1)c1cc(Cl)c2cccnc2c1O (stereo not drawn) [TCMDC-123636] | 43.04%
Cc1cccc2[nH]cc(C3CCN(CC4CCC(NC(=O)/C=C/c5ccc(Cl)c(Cl)c5)CC4)CC3)c12 (stereo not shown) [TCMDC-140137] | 108%
Cc1cc(C)c(C(=O)Nc2n[nH]c3nnc(-c4cccc(F)c4F)cc23)c(C)c1 [TCMDC-141220] | 6.955%
Cc1ccc(CN2CCN(Cc3cccc(NC(=O)c4ccc5ccccc5c4)c3)CC2)cc1C [TCMDC-141887] | -29.11%
CN1CCC(NCc2ccc(-c3cccc(S(=O)(=O)NCCc4ccccn4)c3)cc2)CC1 [TCMDC-132239] | 62.99%
Cc1cnc(NC(=O)c2cn(-c3ccccc3)nc2-c2cccs2)s1 [TCMDC-124433] | 10.72%
COc1ccc(NC(=O)[C@H](CC(C)C)Nc2cc(C)nc(NCCc3cccs3)n2)cc1 [TCMDC-134875] | -27.08%
CCCC(C)Nc1nc(C)cc(NCCC(=O)Nc2ccccc2)n1 (stereo not shown) [TCMDC-134763] | 23.15%
Cc1cc(N2CCC(NS(=O)(=O)c3cccc4cccnc34)CC2)nc(Nc2cccc(C#N)c2)n1 [TCMDC-134212] | -0.7992%
COc1ccc(-c2cnc(N)c(-c3ccc(O)c(OC)c3)c2)cn1 [TCMDC-133350] | 11.39%
Cc1nnc2c(NC(=O)/C=C/c3ccc(OC(F)(F)F)cc3)cc3cc(Cl)ccc3n12 [TCMDC-135918] | -12.77%
O=C(/C=C/c1ccc(Cl)c(Cl)c1)NCCCCCN1CCC(n2c(=O)[nH]c3ccccc32)CC1 [TCMDC-139330] | -42.06%
COc1ccccc1Oc1c(N(C)S(=O)(=O)c2ccc(C(C)C)cc2)nc(C(F)(F)F)nc1N(C)S(=O)(=O)c1ccc(C(C)C)cc1 [TCMDC-132001] | 61.81%
CCCCCCNc1c2ccccc2nc2ccccc12 [TCMDC-123957] | -50.01%
O=C(COc1ccc(Cl)c(Cl)c1)NCCCCCN1CCCN(C(=O)Nc2ccc(Cl)c(Cl)c2)CC1 [TCMDC-136292] | 72.04%
Cc1cc(C(=O)Nc2ccc3c(c2)CCN3C2CCN(Cc3ccc4nsnc4c3)C2)no1 (stereo not drawn) [TCMDC-135076] | -30.56%
CCCN1CCN(CCNC(=O)c2cccc(Nc3nccc(Nc4ccc(Oc5ccccc5)cc4)n3)c2)CC1 [TCMDC-138606] | -54.96%
